Results reported in PubChem BioAssay (NCI).
This is part of a sample that, as a whole, favours compounds with a hit. Of some 83,000 tested, about 20% had one in any assay.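 96-well plates, one dose, 48 hours. Percent growth reported; active if below 10.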 Values without a mark were called inactive. Activity calls are given as the source filed them.

Columns and labels:
Test in all cases: NCI-60 one-dose screen, 48 h (100 = growth as untreated, 0 = no growth, -100 = all killed)
HT29 colon = settings: 10 µM unless noted
SNB-75 CNS = settings: 10 µM unless noted
SNB-19 CNS = settings: 10 µM unless noted
U251 CNS = settings: 10 µM unless noted
PC-3 prostate = settings: 10 µM unless noted
SK-MEL-5 melanoma = settings: 10 µM unless noted
UACC-62 melanoma = settings: 10 µM unless noted
LOX IMVI melanoma = settings: 10 µM unless noted
SK-MEL-28 melanoma = settings: 10 µM
SK-MEL-2 melanoma = settings: 10 µM unless noted
EKVX NSCLC = settings: 10 µM unless noted
SN12C renal = settings: 10 µM unless noted
UO-31 renal = settings: 10 µM unless noted
TK-10 renal = settings: 10 µM unless noted
ACHN renal = settings: 10 µM unless noted
CAKI-1 renal = settings: 10 µM unless noted
A498 renal = settings: 10 µM unless noted
CCRF-CEM leukemia = settings: 10 µM unless noted
MOLT-4 leukemia = settings: 10 µM unless noted
SR leukemia = settings: 10 µM unless noted

Compound | growth (HT29 colon) | growth (SNB-75 CNS) | growth (SNB-19 CNS) | growth (U251 CNS) | growth (PC-3 prostate) | growth (SK-MEL-5 melanoma) | growth (UACC-62 melanoma) | growth (LOX IMVI melanoma) | growth (SK-MEL-28 melanoma) | growth (SK-MEL-2 melanoma) | growth (EKVX NSCLC) | growth (SN12C renal) | growth (UO-31 renal) | growth (TK-10 renal) | growth (ACHN renal) | growth (CAKI-1 renal) | growth (A498 renal) | growth (CCRF-CEM leukemia) | growth (MOLT-4 leukemia) | growth (SR leukemia) [%]
O=C(COc1cc(O)c2c(=O)cc(-c3ccccc3)oc2c1)Nc1ccccc1 | 106% | 88% | 87.4% | 93.7% | 86.2% | 99% | 93.7% | 89.6% | 107% | 96.6% | 103% | 89.9% | 80.2% | 103% | 57.9% | 77.9% | 98.8% | 94.4% | 91.1% | 
COc1ccc(Cn2cc(Cn3c(=O)c(-c4nc5ccccc5[nH]4)cc4ccccc43)nn2)c(OC)c1OC | 4.85% (active) | -74% (active) | 22.8% | 12.7% | 17% | 5.92% (active) | 23.2% | 18.9% | 50.1% | 28% | 30.8% | 18.7% | 18.2% | 33.9% | 35% | 21.7% | -27.4% (active) | 22.6% | 17.9% | 21.8
CCOC(=O)c1c(C=O)nc2ccccc2c1/C=C/c1ccc(Cl)cc1 | 112% | 79.7% | 92.8% | 92.6% | 91.4% | 83.1% | 102% | 96.9% | 103% | 105% | 81.6% | 96.7% | 72.7% | 122% | 89.1% | 89.6% | 103% | 76.6% | 78.9% | 
CN1CCN(Cc2ccc(C(=O)Nc3cncc(C#Cc4cnc(N)c5ccccc45)c3)cc2C(F)(F)F)CC1 | -53.2% (active) | -96.4% (active) | -47.5% (active) | -70.5% (active) | -18.8% (active) | -94.6% (active) | 42.7% | -92.4% (active) | -85.5% (active) | -53.9% (active) | -8.85% (active) | -81.7% (active) | -90.7% (active) | -70.1% (active) | -76.1% (active) | -91.4% (active) | -62.9% (active) | 0.702% (active) | -30% (active) | 
CC1=C(C(=O)OCC2CCN(C(=O)OC(C)(C)C)CC2)[C@H](c2cccc(C#N)c2)C2=C(CC(C)(C)CC2=O)N1 | 30.9% | 62.5% | 51.7% | 47.6% | 59.4% | 20.5% | 43.5% | 15.2% | 68.4% | 75.3% | 62.6% | 52.9% | 57.8% | 69.7% | 35.4% | 52.4% | 68.3% | 40.5% | 25.3% | 
COc1ccc2c(c1)C=C1CSCC3=Cc4cc(OC)ccc4OC13O2 | 6.74% (active) | 23.9% | 28.9% | 18.7% | 19.3% | 14% | 14.2% | 24.1% | 60% | 52.6% | 40.3% | 28.2% | 44.5% | 60.7% | 32.5% | 37.1% | 4.68% (active) | 16.1% | 14.3% | 27
O=c1oc2ccc(I)cc2c(=O)n1-c1ccc(Cl)cc1F | 63.6% | -12.3% (active) | 20.8% | 0.686% (active) | -0.803% (active) | -87.2% (active) | -15.8% (active) | 13% | 10.9% | -28.6% (active) | 9.47% (active) | 2.21% (active) | 2.47% (active) | 10.5% | 3.57% (active) | -16.9% (active) | -68.3% (active) | 7.77% (active) | -11.1% (active) | 
O=c1oc2ccc(Cl)cc2c(=O)n1-c1ccc(I)cc1F | 33.6% | -28.4% (active) | 18.6% | -1.68% (active) | 1.89% (active) | -81.5% (active) | -28.8% (active) | 0.538% (active) | 0.51% (active) | -24.3% (active) | 11.4% | -1.14% (active) | 7.35% (active) | 11% | 4.07% (active) | -16.3% (active) | -75.5% (active) | 7.15% (active) | -28.6% (active) | 
O=c1oc2ccc(-c3ccc(F)cc3F)cc2c(=O)n1-c1cccc(C(F)(F)F)c1 | 31.3% | -7.33% (active) | 14.4% | 4.94% (active) | 3.58% (active) | -76.4% (active) | 7.26% (active) | 25.7% | 25% | -15.9% (active) | 13.5% | 4.72% (active) | 1.41% (active) | 11.6% | 6.31% (active) | -12.6% (active) | -42.6% (active) | 10.4% | 1.99% (active) | 
O=C1NC(=O)C(=Cc2cn(Cc3cn(Cc4ccc(Cl)cc4Cl)nn3)c3ccccc23)C(=O)N1 | 111% | 75.4% | 88.5% | 91% | 89.6% | 69.5% | 67.6% | 80.1% | 107% | 79.3% | 104% | 90.4% | 63.9% | 68.8% | 102% | 56.3% | 38.3% | 76.4% | 84.6% | 
CSc1nc2c(c(=O)[nH]1)N=C1c3ccccc3C(=O)C1C(c1ccc(F)cc1)N2 (configuration not stated) | 18% | 26.8% | 61.6% | 58.8% | 69.3% | 39.8% | 43.1% | 62% | 83.5% | 72.1% | 74.8% | 87.7% | 62.8% | 78.2% | 59.1% | 25.8% | 88.2% | 52.5% | 76% | 31.5
COc1ccc(C2Nc3nc(OC)n(C)c(=O)c3N=C3c4ccccc4C(=O)C32)cc1 (configuration not stated) | 113% | 77.4% | 91.8% | 90.8% | 87.8% | 95% | 93.1% | 87.7% | 106% | 89.7% | 81.9% | 86.6% | 94.2% | 124% | 85.3% | 54.4% | 105% | 87.9% | 77.3% | 
O=C(c1ccccc1)N(C(=S)NCCc1ccc(Cl)cc1)c1ccc(Cl)cc1 | 37.6% | 74.8% | 59.3% | 47.8% | 66.2% | 67.2% | 76.8% | -16.6% (active) | 42.8% | 40.7% | 83.5% | 66.1% | 59.1% | 44.3% | 64.5% | 42.1% | 91.4% | 80.7% | -10.7% (active) | 
C#CCn1cc(C=C2C(=O)N(C)C(=O)N(C)C2=O)c2cc(Cl)ccc21 | 118% | 91.6% | 105% | 113% | 103% | 99.5% | 94% | 96.8% | 113% | 95.5% | 98.1% | 101% | 80.1% | 106% | 99.4% | 91.7% | 70% | 105% | 105% | 
Cc1c(C(=O)OCCO)cc(-c2ccc(Cl)cc2)n1-c1ccc(Cl)cc1Cl | 74.6% | 82.3% | 90.6% | 77.7% | 70.4% | 67.1% | 54.5% | 65.1% | 70.8% | 95.9% | 63.8% | 61.1% | 69.4% | 101% | 71.4% | 63.6% | 77.3% | 65.4% | 49.8% | 
O=C1c2cc(Br)ccc2Oc2cc([N+](=O)[O-])ccc2N1c1ccc(I)cc1F | 99.6% | 89.5% | 94% | 94.4% | 103% | 99.2% | 87.2% | 93.5% | 113% | 101% | 91.9% | 94.2% | 73% | 112% | 99.7% | 84.9% | 98.9% | 96.8% | 85% | 
